# Measurements as given in the supplement of paper PMC12067093, “Discovery and optimisation of a covalent ligand for TRIM25 and its application to targeted protein ubiquitination” (Chemical Science, 2025).
# Targets with the largest changes are over-represented here; the source holds about 21,000 in all.
# Compound: Cc1cc(ccc1-c1ccccc1)C(=O)N1CCCN(CC1)C(=O)CCl [compound 10]
# Assay: probe-labelled cysteine peptide fold change vs DMSO (competition) (log2 fold change); higher = less target engagement (more negative = stronger competition)
# Conditions: THP-1, incubation time: 4 h
# 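Further: competitive profiling in live THP-1 cells: cysteine peptides tagged with an iodoacetamide desthiobiotin (IA-DTB) probe, intensity after compound treatment relative to DMSO-treated cells.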
# Sequence of UniProt Q9BVK8 (Q9BVK8 whole entry): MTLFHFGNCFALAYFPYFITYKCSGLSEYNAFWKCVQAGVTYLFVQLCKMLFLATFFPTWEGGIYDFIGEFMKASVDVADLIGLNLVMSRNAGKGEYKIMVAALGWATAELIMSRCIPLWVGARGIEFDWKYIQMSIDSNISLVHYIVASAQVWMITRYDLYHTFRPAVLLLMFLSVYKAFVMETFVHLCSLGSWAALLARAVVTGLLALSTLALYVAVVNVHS
# Sequence of UniProt Q92673 (Q92673 whole entry, looked up): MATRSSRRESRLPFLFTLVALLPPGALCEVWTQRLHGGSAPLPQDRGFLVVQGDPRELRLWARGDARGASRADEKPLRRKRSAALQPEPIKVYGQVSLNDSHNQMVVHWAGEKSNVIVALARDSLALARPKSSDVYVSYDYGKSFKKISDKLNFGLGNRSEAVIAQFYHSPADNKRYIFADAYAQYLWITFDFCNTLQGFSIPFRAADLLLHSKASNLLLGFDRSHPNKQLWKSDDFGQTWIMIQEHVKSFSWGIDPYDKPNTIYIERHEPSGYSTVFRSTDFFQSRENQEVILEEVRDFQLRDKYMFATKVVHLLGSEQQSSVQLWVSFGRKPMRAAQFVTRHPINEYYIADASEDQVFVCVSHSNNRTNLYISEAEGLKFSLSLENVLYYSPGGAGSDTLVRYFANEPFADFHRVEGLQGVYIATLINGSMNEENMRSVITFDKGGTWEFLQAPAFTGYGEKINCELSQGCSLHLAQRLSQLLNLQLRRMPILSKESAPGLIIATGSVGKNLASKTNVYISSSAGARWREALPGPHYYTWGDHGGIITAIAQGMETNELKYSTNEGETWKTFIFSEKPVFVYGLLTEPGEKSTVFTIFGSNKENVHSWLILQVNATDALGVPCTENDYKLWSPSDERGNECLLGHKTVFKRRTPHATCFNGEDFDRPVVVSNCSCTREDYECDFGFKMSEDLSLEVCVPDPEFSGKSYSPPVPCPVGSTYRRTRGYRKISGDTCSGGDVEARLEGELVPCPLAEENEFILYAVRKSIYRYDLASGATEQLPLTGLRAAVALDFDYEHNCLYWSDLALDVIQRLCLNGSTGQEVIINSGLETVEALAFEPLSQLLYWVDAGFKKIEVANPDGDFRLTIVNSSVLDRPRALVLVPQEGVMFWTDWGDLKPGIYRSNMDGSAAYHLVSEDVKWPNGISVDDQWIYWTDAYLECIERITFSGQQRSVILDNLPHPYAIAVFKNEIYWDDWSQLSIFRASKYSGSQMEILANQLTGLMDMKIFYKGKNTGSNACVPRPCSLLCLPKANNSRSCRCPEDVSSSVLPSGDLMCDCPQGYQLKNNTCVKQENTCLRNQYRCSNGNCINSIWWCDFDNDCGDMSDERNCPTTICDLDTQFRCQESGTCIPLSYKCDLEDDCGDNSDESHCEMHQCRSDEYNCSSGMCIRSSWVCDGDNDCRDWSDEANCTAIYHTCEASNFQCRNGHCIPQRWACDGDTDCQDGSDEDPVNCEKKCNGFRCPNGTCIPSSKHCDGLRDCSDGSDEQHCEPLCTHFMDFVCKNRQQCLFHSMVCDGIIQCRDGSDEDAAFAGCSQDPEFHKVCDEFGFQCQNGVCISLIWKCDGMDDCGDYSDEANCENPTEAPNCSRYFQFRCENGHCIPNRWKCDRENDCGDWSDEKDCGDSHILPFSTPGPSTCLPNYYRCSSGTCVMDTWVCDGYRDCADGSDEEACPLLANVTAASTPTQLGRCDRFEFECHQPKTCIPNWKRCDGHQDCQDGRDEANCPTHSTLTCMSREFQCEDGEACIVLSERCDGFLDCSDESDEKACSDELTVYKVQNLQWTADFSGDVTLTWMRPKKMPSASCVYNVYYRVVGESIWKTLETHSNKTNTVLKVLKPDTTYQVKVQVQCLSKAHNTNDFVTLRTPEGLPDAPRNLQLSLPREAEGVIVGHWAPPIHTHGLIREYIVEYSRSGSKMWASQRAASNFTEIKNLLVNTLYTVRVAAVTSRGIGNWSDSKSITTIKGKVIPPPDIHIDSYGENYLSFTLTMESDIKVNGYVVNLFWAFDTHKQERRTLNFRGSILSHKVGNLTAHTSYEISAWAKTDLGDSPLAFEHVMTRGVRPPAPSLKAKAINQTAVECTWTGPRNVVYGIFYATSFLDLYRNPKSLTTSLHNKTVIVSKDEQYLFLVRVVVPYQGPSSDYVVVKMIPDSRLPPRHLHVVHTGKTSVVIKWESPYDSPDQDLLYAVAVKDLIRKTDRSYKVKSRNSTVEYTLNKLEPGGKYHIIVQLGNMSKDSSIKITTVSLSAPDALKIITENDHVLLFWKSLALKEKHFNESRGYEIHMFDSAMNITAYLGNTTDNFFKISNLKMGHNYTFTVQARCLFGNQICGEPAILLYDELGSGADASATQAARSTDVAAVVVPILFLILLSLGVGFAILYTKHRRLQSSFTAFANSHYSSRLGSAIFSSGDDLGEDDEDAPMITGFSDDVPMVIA
# Sequence of UniProt Q9NXH8 (Q9NXH8 whole entry, looked up): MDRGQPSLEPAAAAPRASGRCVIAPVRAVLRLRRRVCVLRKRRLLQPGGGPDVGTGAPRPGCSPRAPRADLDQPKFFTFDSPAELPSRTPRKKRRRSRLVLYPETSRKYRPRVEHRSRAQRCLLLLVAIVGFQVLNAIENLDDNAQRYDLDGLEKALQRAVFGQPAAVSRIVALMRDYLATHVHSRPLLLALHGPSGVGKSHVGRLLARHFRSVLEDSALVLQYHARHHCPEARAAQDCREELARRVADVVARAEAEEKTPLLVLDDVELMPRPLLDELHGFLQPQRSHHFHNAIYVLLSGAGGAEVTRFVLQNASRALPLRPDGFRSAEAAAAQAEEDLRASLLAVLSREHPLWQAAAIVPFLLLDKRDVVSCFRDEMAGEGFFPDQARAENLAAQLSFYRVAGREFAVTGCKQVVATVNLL
# Sequence of UniProt Q8TE77 (Q8TE77 whole entry, looked up): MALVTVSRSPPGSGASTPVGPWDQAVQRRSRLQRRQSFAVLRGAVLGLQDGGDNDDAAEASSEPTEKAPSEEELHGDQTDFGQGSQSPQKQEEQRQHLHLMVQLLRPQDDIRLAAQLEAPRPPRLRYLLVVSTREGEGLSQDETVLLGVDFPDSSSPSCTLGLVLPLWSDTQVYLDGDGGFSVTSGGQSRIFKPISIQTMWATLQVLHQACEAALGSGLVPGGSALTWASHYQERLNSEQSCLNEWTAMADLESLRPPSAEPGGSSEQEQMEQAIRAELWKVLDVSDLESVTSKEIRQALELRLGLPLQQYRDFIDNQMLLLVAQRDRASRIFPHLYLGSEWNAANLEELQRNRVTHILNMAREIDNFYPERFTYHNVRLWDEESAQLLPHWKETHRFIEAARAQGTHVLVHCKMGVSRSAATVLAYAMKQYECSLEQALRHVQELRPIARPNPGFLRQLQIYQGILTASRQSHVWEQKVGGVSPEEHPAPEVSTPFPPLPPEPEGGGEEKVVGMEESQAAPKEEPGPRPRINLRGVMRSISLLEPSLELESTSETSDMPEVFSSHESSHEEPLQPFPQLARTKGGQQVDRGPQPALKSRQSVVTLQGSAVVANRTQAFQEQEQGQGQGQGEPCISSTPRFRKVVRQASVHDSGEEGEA
# Sequence of UniProt Q8IX01 (Q8IX01 whole entry, looked up): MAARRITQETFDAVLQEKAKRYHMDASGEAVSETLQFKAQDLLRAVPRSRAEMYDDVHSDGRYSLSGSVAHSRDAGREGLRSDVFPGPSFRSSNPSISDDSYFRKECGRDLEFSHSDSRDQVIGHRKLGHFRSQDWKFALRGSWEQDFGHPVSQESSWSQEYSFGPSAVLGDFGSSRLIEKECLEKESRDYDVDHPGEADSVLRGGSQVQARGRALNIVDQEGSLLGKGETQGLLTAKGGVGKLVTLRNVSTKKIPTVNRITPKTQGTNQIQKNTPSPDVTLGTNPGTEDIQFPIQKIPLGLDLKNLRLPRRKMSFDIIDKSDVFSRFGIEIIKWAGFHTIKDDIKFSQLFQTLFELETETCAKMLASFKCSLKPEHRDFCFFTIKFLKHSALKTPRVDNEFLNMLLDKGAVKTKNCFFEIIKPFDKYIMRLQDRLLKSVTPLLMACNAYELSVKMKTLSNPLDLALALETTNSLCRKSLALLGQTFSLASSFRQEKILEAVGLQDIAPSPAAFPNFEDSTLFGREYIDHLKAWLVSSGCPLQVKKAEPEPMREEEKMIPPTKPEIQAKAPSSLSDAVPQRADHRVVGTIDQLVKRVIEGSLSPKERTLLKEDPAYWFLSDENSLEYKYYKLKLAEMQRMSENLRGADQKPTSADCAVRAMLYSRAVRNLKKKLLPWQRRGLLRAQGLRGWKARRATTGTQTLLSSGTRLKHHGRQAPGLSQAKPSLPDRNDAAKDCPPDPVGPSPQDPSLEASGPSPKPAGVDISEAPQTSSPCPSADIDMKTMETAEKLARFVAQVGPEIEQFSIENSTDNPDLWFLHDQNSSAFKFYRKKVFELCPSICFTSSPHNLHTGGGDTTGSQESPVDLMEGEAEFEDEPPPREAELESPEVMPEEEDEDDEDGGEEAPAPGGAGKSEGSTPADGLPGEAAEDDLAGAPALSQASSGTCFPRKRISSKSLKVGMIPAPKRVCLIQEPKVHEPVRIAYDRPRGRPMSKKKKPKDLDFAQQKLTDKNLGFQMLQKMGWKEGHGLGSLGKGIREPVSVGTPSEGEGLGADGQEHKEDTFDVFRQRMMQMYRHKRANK
# Sequence of UniProt Q86WV6 (Q86WV6 whole entry, looked up): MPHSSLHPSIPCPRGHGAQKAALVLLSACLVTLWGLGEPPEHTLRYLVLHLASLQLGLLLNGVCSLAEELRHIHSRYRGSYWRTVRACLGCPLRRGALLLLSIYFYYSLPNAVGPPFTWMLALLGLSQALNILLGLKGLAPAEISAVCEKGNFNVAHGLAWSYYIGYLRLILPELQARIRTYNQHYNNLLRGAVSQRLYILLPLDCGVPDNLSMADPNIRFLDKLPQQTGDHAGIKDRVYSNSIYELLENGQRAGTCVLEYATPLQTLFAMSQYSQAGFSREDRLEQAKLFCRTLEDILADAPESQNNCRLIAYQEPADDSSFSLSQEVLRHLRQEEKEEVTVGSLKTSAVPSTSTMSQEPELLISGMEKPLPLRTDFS
# Sequence of UniProt P49458 (P49458 whole entry, looked up): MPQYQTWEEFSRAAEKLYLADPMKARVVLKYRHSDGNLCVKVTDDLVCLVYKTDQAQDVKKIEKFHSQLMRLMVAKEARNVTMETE
Target,probe-labelled cysteine peptide fold change (10 µM),probe-labelled cysteine peptide fold change (50 µM)
STXBP1_P61764_110_AAHVFFTDSCPDALFNELVK (UniProt P61764),0.24,0.527
TBC1D4_O60343_74_SQKPEAGGCGAPAAR (UniProt O60343),-0.579,-1.59
TEP1_Q99973_2105_TPVLIHSFPACHR (UniProt Q99973),-0.0307,-0.291
TOP2A_P11388_170_LCNIFSTK (UniProt P11388),-0.173,-0.0147
TAF6_P49848_235_EITEACVGSCEAK (UniProt P49848),-0.193,-1.67
TOE1_Q96GM8_80_SLLNQCIEER (UniProt Q96GM8),-0.52,-2.28
STRADA_Q7RTN6_107_INLEACSNEMVTFLQGELHVSK (UniProt Q7RTN6),0.391,0.345
TNFAIP3_P21580_158_SQEFVETGLCYDTR (UniProt P21580),-0.274,0.0322
SRP9_P49458_48_VTDDLVCLVYK (UniProt P49458),0.216,-0.255
TNPO1_Q92973_205_SHAVACVNQFIISR (UniProt Q92973),0.172,0.0841
SORL1_Q92673_752_LEGELVPCPLAEENEFILYAVR (UniProt Q92673),0.124,0.148
TBC1D15_Q8TC07_184_YVVLCESPQDKR (UniProt Q8TC07),0.0621,-0.0543
TBCD_Q9BTW9_1055_TLDHVLTHGCFDIFTTEEDHPFAVK (UniProt Q9BTW9),-0.188,-0.0289
SNX1_Q13596_318_LQEVECEEQR (UniProt Q13596),-0.177,-0.146
SURF2_Q15527_29+38_CILTGHELPCR (UniProt Q15527),0.0902,-0.0729
SPAG5_Q96R06_907_TEQETLLLSTACPPTQEHPLPNDR (UniProt Q96R06),-0.115,0.0555
SPCS2_Q15005_17+26_SGGSGGCSGAGGASNCGTGSGR (UniProt Q15005),-0.494,-1.1
TET2_Q6N021_784_VEECFHGENQYSK (UniProt Q6N021),-0.295,-0.385
TARS_P26639_261_CGPLIDLCR (UniProt P26639),0.0971,0.248
TBCB_Q99426_51_LELLVGSPASCMELELYGVDDK (UniProt Q99426),0.0991,0.421
TLE1_Q04724_621_QFQGHTDGASCIDISNDGTK<|>TLE4_Q04727_624_QFQGHTDGASCIDISNDGTK (UniProt Q04727+Q04724),-0.231,-0.0783

Target,probe-labelled cysteine peptide fold change (10 µM),probe-labelled cysteine peptide fold change (50 µM)
SUN2_Q9UH99_601_VILQPDVHPGNCWAFQGPQGFAVVR (UniProt Q9UH99),0.0264,0.295
STK11_Q15831_418_ACSASSK (UniProt Q15831),-0.73,-1.42
THADA_Q6YHU6_1605_ENHPECFCK (UniProt Q6YHU6),-0.00737,0.033
ST13_P50502_209_LLGHWEEAAHDLALACKLDYDEDASAMLK (UniProt P50502),-0.319,-1.1
SUGP2_Q8IX01_417_NCFFEIIKPFDK (UniProt Q8IX01),-0.328,-1.49
THOP1_P52888_175_KLSLLCIDFNK (UniProt P52888),-0.00153,0.0417
SRPRA_P08240_253_VWELGGCANK (UniProt P08240),-0.192,-0.783
STXBP5_Q5T5C0_697_SRQPSGAGLCDISEGTVVPEDR (UniProt Q5T5C0),-0.389,-0.218
SPC24_Q8NBT2_155_IEWDYECEPGMVK (UniProt Q8NBT2),-0.17,0.000933
SP9_P0CG40_308_ATCDCPNCQEAER<|>SP8_Q8IXZ3_332_ATCDCPNCQEAER (UniProt Q8IXZ3+P0CG40),0.0559,0.393
TARSL2_A2RTX5_637_YHQCATIQLDFQLPIR (UniProt A2RTX5),0.00987,0.158
TOPBP1_Q92547_911_VVVCVSK (UniProt Q92547),-0.0487,-0.114
STX12_Q86Y82_29_DFSSIIQTCSGNIQR (UniProt Q86Y82),0.143,0.0626
TOR2A_Q5JU69_54_CTLGAFCECDFRPDLPGLECDLAQHLAGQHLAK (UniProt Q5JU69),-0.184,0.309
TEPSIN_Q96N21_273_ACGLLNCEAVLQLLTCHLR (UniProt Q96N21),0.821,2.62
TLN1_Q9Y490_1363_ECDNALRELETVR (UniProt Q9Y490),-0.431,-1
SPATA2_Q9UM82_41_QRPGSDECLR (UniProt Q9UM82),-0.46,-1.35
TBL2_Q9Y4P3_240_GQVLSTINTNQMNNTHAAVSPCGR (UniProt Q9Y4P3),-0.0462,0.0804
TOP1_P11387_504_AGNEKEEGETADTVGCCSLR (UniProt P11387),-0.0614,-1.22
SSH3_Q8TE77_434_QYECSLEQALR (UniProt Q8TE77),-0.058,-0.0996
STK11IP_Q8N1F8_707+710_TESPAVCPNCGSDHVVLLAVSR (UniProt Q8N1F8),0.0186,0.166

Target,probe-labelled cysteine peptide fold change (10 µM),probe-labelled cysteine peptide fold change (50 µM)
TMEM147_Q9BVK8_116_CIPLWVGAR (UniProt Q9BVK8),-0.0315,-0.102
STXBP5_Q5T5C0_933_VISLPTQNCAYK (UniProt Q5T5C0),0.186,0.107
TARS2_Q9BW92_322_IGKEQELFFFHELSPGSCFFLPR (UniProt Q9BW92),-0.0453,-0.425
SP100_P23497_266+270_EMPCPLPCDEESPEAELHNHGIQINSCSVR (UniProt P23497),-0.396,-1.25
TFCP2_Q12800_72_ILPFQYVLCAATSPAVK (UniProt Q12800),0.339,0.0755
SON_P18583-2_2133_DLMANATCFR (UniProt P18583),5.1e-05,-0.396
SP3_Q02447_683_KFVCPECSK (UniProt Q02447),0.188,0.33
SOS1_Q07889_838_CIVETENLEER (UniProt Q07889),0.113,0.392
TBCCD1_Q9NVR7_337_CNESFIYLLSPLR (UniProt Q9NVR7),0.178,0.422
TCF20_Q9UGU0_1795_SEDCGGGPR (UniProt Q9UGU0),-0.142,-0.0709
TONSL_Q96HA7_231_ECAHTMR (UniProt Q96HA7),-0.316,-1.42
TANK_Q92844_318_TKPSNLVNTCIR (UniProt Q92844),-0.257,-0.558
TIGAR_Q9NQ88_114_EECPVFTPPGGETLDQVK (UniProt Q9NQ88),-0.225,-1.35
ST14_Q9Y5Y6_602+604_DCDCGLR (UniProt Q9Y5Y6),-0.217,-1.07
SUZ12_Q15022_494_IDVSINECYDGSYAGNPQDIHR (UniProt Q15022),0.105,0.302
STRN_O43815_316_EDQCLMPEAWNVDQGVITK (UniProt O43815),-0.23,-0.374
SORD_Q00796_179_VLVCGAGPIGMVTLLVAK (UniProt Q00796),-0.0988,-1.77
TK1_P04183_206_ENCPVPGKPGEAVAAR (UniProt P04183),-0.0233,-0.211
TNPO3_Q9Y5L0_580_ITECLSELCSVQVMALKK (UniProt Q9Y5L0),-0.00843,-0.267
TMEM104_Q8NE00_455_DTQLAFGCGVSNK (UniProt Q8NE00),-0.127,-0.346
TPI1_P60174_164_VAHALAEGLGVIACIGEK (UniProt P60174),0.0839,0.00853

Target,probe-labelled cysteine peptide fold change (10 µM),probe-labelled cysteine peptide fold change (50 µM)
STK11_Q15831_210_ISDLGVAEALHPFAADDTCR (UniProt Q15831),-0.252,-0.136
THOC2_Q8NI27_436_DVFNMFCYLGPHLSHDPILFAK (UniProt Q8NI27),0.0617,0.215
TBC1D13_Q9NVG8_387_LLQDYPITDVCQILQK (UniProt Q9NVG8),-0.0681,-0.374
THG1L_Q9NWX6_47_DFEADDTCLAHCWVVVR (UniProt Q9NWX6),-0.0809,0.0136
TBC1D13_Q9NVG8_145_ATDYPCLLILDPQNEFETLR (UniProt Q9NVG8),-0.0238,0.373
SON_P18583_92_CVSVQTDPTDEIPTKK (UniProt P18583),-0.351,-1.24
TNS3_Q68CZ2_88_MCTICK (UniProt Q68CZ2),-0.357,-0.873
THOC1_Q96FV9_396_NEGCPSFVK (UniProt Q96FV9),-0.137,-0.0773
TOE1_Q96GM8_371_KQVCGDSIKPEETEQEVAADETR (UniProt Q96GM8),-0.0655,-0.661
SRP72_O76094_54_VVCLIQNGSFK (UniProt O76094),0.0906,-0.275
TCF20_Q9UGU0_1918_YHYPCAIDADCLLHEENFSVR (UniProt Q9UGU0),0.317,0.504
TEP1_Q99973_692_TVLVYLTDANADRLCPK (UniProt Q99973),-0.328,-0.442
STAM2_O75886_76_VPHVALQALTLLGACVANCGK (UniProt O75886),-0.0779,0.0749
SPECC1_Q5M775_578_ATEASAVEQTAESCEVQEMLK (UniProt Q5M775),-0.116,-0.22
TOR4A_Q9NXH8_230_HHCPEAR (UniProt Q9NXH8),-0.165,0.0719
SNTB1_Q13884_515_DGEIQLDLHSCPK (UniProt Q13884),-0.136,1
TMEM173_Q86WV6_12_PHSSLHPSIPCPR (UniProt Q86WV6),0.0393,-0.625
TBCE_Q15813_141_NCAVSCAGEK (UniProt Q15813),-0.11,-1.39
STIP1_P31948_471_CMMAQYNR (UniProt P31948),0.271,-0.0499
SORD_Q00796_301_YCNTWPVAISMLASK (UniProt Q00796),0.251,0.115
